# Experimental data from PubChem BioAssay (NCI).
# Compounds without any hit were thinned out: in the full panel of roughly 83,000, 20% have a hit.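 Single-concentration screen, 48 h exposure, 96-well plates. Endpoint: percent growth. Below 10 = active.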 Unmarked numbers belong to inactive results. The source made the active and inactive calls.
# Legend:
# Test in all cases: NCI-60 one-dose screen, 48 h (100 = growth as untreated, 0 = no growth, -100 = all killed)
# [1] = tested on: SR leukemia; conditions: 10 µM unless noted
# [2] = tested on: RPMI-8226 leukemia; conditions: 10 µM unless noted
# [3] = tested on: OVCAR-8 ovarian; conditions: 10 µM unless noted
# [4] = tested on: OVCAR-5 ovarian; conditions: 10 µM unless noted
# [5] = tested on: OVCAR-4 ovarian; conditions: 10 µM unless noted
# [6] = tested on: SK-OV-3 ovarian; conditions: 10 µM unless noted
# [7] = tested on: IGROV1 ovarian; conditions: 10 µM unless noted
# [8] = tested on: OVCAR-3 ovarian; conditions: 10 µM unless noted
# [9] = tested on: NCI/ADR-RES ovarian; conditions: 10 µM unless noted
# [10] = tested on: T-47D breast; conditions: 10 µM unless noted
# [11] = tested on: BT-549 breast; conditions: 10 µM unless noted
# [12] = tested on: MDA-MB-435 melanoma; conditions: 10 µM unless noted
# [13] = tested on: SW-620 colon; conditions: 10 µM unless noted
# [14] = tested on: MCF7 breast; conditions: 10 µM unless noted
# [15] = tested on: HCT-116 colon; conditions: 10 µM unless noted
# [16] = tested on: HCC-2998 colon; conditions: 10 µM
# [17] = tested on: KM12 colon; conditions: 10 µM unless noted
SMILES,growth [1],growth [2],growth [3],growth [4],growth [5],growth [6],growth [7],growth [8],growth [9],growth [10],growth [11],growth [12],growth [13],growth [14],growth [15],growth [16],growth [17]
COc1cc(Nc2ncc3c(n2)-c2ccc(Cl)cc2C(c2c(F)cccc2OC)=NC3)ccc1C(=O)O,5.63% (active),82.7%,68.3%,82.4%,78.4%,61.6%,63.3%,72.9%,64.2%,79.6%,62.8%,85.9%,54.7%,42.5%,45.3%,87.5%,28.3%
NC(=O)Nc1cc(-c2cccc(F)c2)sc1C(=O)N[C@H]1CCCNC1,-6.47% (active),6.16% (active),-15.2% (active),2.28% (active),25.5%,-46.4% (active),-50.5% (active),-1.15% (active),10%,15.1%,-60.9% (active),-25.8% (active),-7.1% (active),14.3%,-9.03% (active),-34.6% (active),1.83% (active)
COc1cc(NCCCN)c2ncccc2c1,68.5%,38.5%,82.1%,93.2%,84.1%,89.1%,95.7%,93.3%,85.7%,91.9%,74.9%,83.8%,79.1%,90.1%,60.4%,83.5%,68.2%
Cc1cc(C(=O)Nc2cc(Oc3ccc4nc(NC(=O)C5CC5)cn4n3)ccc2C)n(C)n1,29.5%,48.6%,30.2%,11.6%,49%,17.9%,12%,52.8%,60.2%,53.4%,30.1%,34.3%,15.2%,33.7%,6.14% (active),2.16% (active),12.2%
Cc1cc(Nc2cc(N3CCN(C)CC3)nc(Sc3ccc(NC(=O)C4CC4)cc3)n2)n[nH]1,16.7%,44.8%,38.6%,29%,77%,27.6%,30.7%,61.5%,73.8%,33.1%,23.5%,27.6%,19.3%,28.5%,18.3%,33.9%,6.38% (active)
CN(C)C[C@@H]1CCn2cc(c3ccccc32)C2=C(C(=O)NC2=O)c2cn(c3ccccc23)CCO1,-11.8% (active),-18.8% (active),-0.0404% (active),-7.31% (active),-45.9% (active),6.11% (active),-13.1% (active),1.36% (active),6.82% (active),21.2%,-3.62% (active),20.2%,-57.6% (active),-58.8% (active),-69.4% (active),22%,3.55% (active)
C=CCN(/C=C1/C(=O)O[C@H](COC)[C@@]2(C)C1=C(O)C(=O)C1=C2[C@H](OC(C)=O)C[C@]2(C)C(=O)CC[C@@H]12)CC=C,0.113% (active),35.2%,29.4%,20.5%,30.6%,-19.6% (active),-1.93% (active),21%,35.4%,-10.6% (active),-7.68% (active),21.4%,39.8%,11.8%,14.6%,-20.4% (active),22.4%
C=CC(=O)N1CCC[C@H](n2c(=O)n(-c3ccc(Oc4ccccc4)cc3)c3c(N)ncnc32)C1,74%,76.4%,65.8%,86.6%,85.3%,3% (active),30.7%,76.4%,74.9%,37.7%,91.9%,101%,97.4%,86.5%,74%,100%,92.1%
CN(C[C@@H]1COCCO1)S(=O)(=O)Nc1ccc2ccc3ncc(-c4cnn(C)c4)cc3c(=O)c2c1,13.1%,38.5%,31.3%,55.2%,38.2%,1.71% (active),11.5%,55.4%,52.1%,15.9%,28.1%,44.7%,37%,36.3%,24.1%,74.1%,10.2%
COc1cccc2cc(-c3nc(C4CCC(C(=O)O)CC4)n4ncnc(N)c34)[nH]c12 (stereo unspecified),7.63% (active),7.52% (active),1.18% (active),25.6%,-23.4% (active),-26% (active),-12.9% (active),12.3%,2.94% (active),-30.2% (active),-11.5% (active),-8.42% (active),14.4%,6.71% (active),26.3%,23.1%,18.4%
N#CC[C@H](C1CCCC1)n1cc(-c2ncnc3[nH]ccc23)cn1,2.14% (active),81.2%,64.4%,50.1%,81.5%,38.4%,38%,83%,87.9%,72%,77.9%,69.8%,73.2%,41.5%,39.4%,85.8%,19.1%
Cc1cc(Nc2nc(N[C@@H](C)c3ncc(F)cn3)ncc2Cl)n[nH]1,7% (active),89.9%,88.1%,59.8%,91.6%,75.3%,45%,93.3%,87.5%,86.5%,65.3%,77.2%,58%,63.1%,62.4%,61.4%,14.7%
O=C1CC(c2ccc(Cl)cc2)c2ncn(-c3cccc(Cl)c3)c2N1 (stereo unspecified),27.3%,58%,56.5%,96%,87.2%,47.8%,59.8%,13.3%,26.5%,68.7%,52.5%,-16.8% (active),26%,61.2%,19.1%,77.4%,54.1%
C[C@@H](Oc1cc(-c2cnn(C3CCNCC3)c2)cnc1N)c1c(Cl)ccc(F)c1Cl,-35.7% (active),-43.3% (active),-27.5% (active),-28.7% (active),-23.9% (active),-39.4% (active),-24.5% (active),6.67% (active),2.26% (active),-65.8% (active),-42.3% (active),-90.6% (active),-59.9% (active),-66.1% (active),-73.1% (active),-73.2% (active),-61.2% (active)
COC(=O)[C@H](Cc1ccc(O)cc1)NC(=O)[C@@H](OC)[C@@H]1Cc2cc3cc(OC4CC(OC5CC(O)C(O)C(C)O5)C(O)C(C)O4)c(C)c(O)c3c(O)c2C(=O)[C@H]1OC1CC(OC2CC(OC3CC(C)(O)C(O)C(C)O3)C(O)C(C)O2)C(O)C(C)O1 (stereo partly specified),9.7% (active),-5.59% (active),9.74% (active),10.6%,7.27% (active),20.7%,31.2%,5.52% (active),85.6%,4.63% (active),-36.9% (active),-26.8% (active),11.3%,8.15% (active),4.11% (active),-67% (active),5.68% (active)
COc1ccc2c(CCCCC(c3ccccc3)c3ccccc3)c3[n+](cc2c1OC)CCc1cc2c(cc1-3)OCO2,-35.8% (active),-33% (active),-54.8% (active),-13.4% (active),-80.2% (active),-9.34% (active),-52.1% (active),-89.6% (active),68.5%,-49.3% (active),-74.2% (active),-91.8% (active),-76.9% (active),-40.6% (active),-52.8% (active),-95.7% (active),-71.5% (active)
CC1(COc2ccc3c(c2)ncn3-c2ccc3cccc(N4CCC(N)CC4)c3n2)COC1,-6.81% (active),0.988% (active),3.53% (active),10.3%,29.2%,54.2%,22.7%,37.2%,51.5%,81.7%,43.1%,65.5%,1.95% (active),-10.1% (active),-45.6% (active),31.2%,6.35% (active)
Cn1ncc(Cl)c1-c1cc(C(=O)N[C@H](CN)Cc2ccc(F)c(F)c2)oc1Cl,-10.6% (active),-5.77% (active),-38.4% (active),5.81% (active),24.8%,-41.6% (active),-23.8% (active),18.2%,8.92% (active),-50.7% (active),-66.4% (active),-59.8% (active),27.9%,-28.5% (active),-28.3% (active),-89.9% (active),-39.2% (active)
